Measured values as given in PubChem BioAssay.
Values without a mark were called inactive. Active and inactive are the calls of the source.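 Rule for the calls: active = fluorescence slope after compound addition differing from the mean of all screened samples at 99.7% confidence, in either direction; inactive = the rest.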

Molecular target: Alpha-2C adrenergic receptor (Homo sapiens) (UniProt P18825)
Test: compounds altering alpha2C-coupled GIRK flux – cell-based, HEK293 alpha2C/GIRK1/2, thallium flux, primary screen (AID 624);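 note: slope of fluorescence ratio to pre-addition baseline per second over 15 to 24 s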
Conditions: thallium flux BTC fluorescence, at 10 µM, actives lie on both sides

Chain of Alpha-2C adrenergic receptor (Homo sapiens) (P18825 whole entry, looked up): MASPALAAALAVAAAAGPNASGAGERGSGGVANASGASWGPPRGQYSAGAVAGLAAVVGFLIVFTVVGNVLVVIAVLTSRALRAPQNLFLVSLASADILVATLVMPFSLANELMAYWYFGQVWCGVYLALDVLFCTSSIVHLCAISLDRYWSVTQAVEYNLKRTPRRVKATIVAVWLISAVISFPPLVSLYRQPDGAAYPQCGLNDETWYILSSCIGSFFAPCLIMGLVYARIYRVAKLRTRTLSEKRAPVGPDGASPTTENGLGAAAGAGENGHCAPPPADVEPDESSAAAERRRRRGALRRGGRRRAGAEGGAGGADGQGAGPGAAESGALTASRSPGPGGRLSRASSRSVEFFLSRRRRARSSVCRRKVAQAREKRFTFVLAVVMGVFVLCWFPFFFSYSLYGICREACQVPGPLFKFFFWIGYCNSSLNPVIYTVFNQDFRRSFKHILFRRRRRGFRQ

SMILES | slope
CCCc1cc(C(=O)Nc2ccc(C(C)=O)cc2)no1 | 0.00619
Cc1cc(C(=O)NCc2cccnc2)n(-c2ccccc2)n1 | 0.00657
Cc1ccc(C)c(NC(=O)CC(NCCCN2CCOCC2)C(=O)O)c1 (stereo not given) | 0.00589
COc1c(Br)cc2c(C)c(C(=O)O)oc2c1Br | 0.00602
CCOCCCNC(=O)C(c1ccc(C)cc1)N(Cc1ccc2c(c1)OCO2)C(=O)c1cnccn1 (stereo not given) | 0.00515
CC1CCCN(S(=O)(=O)c2coc(C(N)=O)c2)C1 (stereo not given) | 0.00651
Clc1ccc(C2=Nn3c(nnc3-c3n[nH]c4c3CCC4)SC2)cc1Cl | 0.00652
Clc1cccc(-c2nnc(-c3ccccc3)o2)c1 | 0.00595
CCOc1ccc(NC(=O)CN(C)CC(=O)NC2CCCc3ccccc32)cc1OCC (stereo not given) | 0.00604
Cc1nnc(SCC(=O)NCc2ccccc2)s1 | 0.00344
CCOC(=O)CSc1nc2sc(C)c(C)c2c(=O)n1C | 0.00254
COc1ccc(N2C(N)=C(C#N)C(c3cccnc3)C3=C2CC(C)(C)CC3=O)cc1 (stereo not given) | 0.00535
Cc1ccc(OCC(O)CN2C(=O)NC(C)(C)C2=O)cc1C (stereo not given) | 0.00799
Cc1ccccc1-n1c(Cn2c(=O)sc3ccccc32)nnc1SCC(=O)N1CCCC1 | 0.00766
COc1ccc(-c2noc(-c3ccccc3C(=O)NCc3ccco3)n2)cc1 | 0.00789
O=C(NCCCn1ccnc1)c1cnn2c1NC(c1ccccc1)CC2C(F)(F)F (stereo not given) | 0.00374
CC1(C)Oc2ccc3ccc(=O)oc3c2C(N2CCCCC2)C1O (stereo not given) | 0.00144
O=C(c1cnn2c1NC(c1ccco1)CC2C(F)(F)F)N1CCN(c2cccc(Cl)c2)CC1 (stereo not given) | 0.00418
Cc1ccc(-c2nn(-c3ccccc3)cc2CN(Cc2ccccc2)C(=O)CCC(=O)O)o1 | 0.00807
COC(=O)C1(C)NC(c2cccs2)C2C(=O)N(c3ccccc3F)C(=O)C21 (stereo not given) | 0.00503

SMILES | slope
O=c1ccc(S(=O)(=O)N2CCC(Cc3ccccc3)CC2)c[nH]1 | 0.00726
O=C(CN(CCc1ccccc1)C(=O)CNS(=O)(=O)c1ccccc1)NCC1CCCO1 (stereo not given) | 0.0066
CCn1c(SCC(=O)NC)nnc1C(C)C | 0.0053
O=C(Cn1ncc2c(=O)oc3ccccc3c21)NCC1CCCO1 (stereo not given) | 0.0073
Cc1ccc(-c2csc3ncn(-n4c(C)ccc4C)c(=O)c23)o1 | 0.00663
CCCOc1ccc(N2C(=O)CC(SCCN)C2=O)cc1 (stereo not given) | 0.00441
N#CC1=C(N)C(C#N)(C#N)[C@H](c2ccsc2)[C@H]2COCC=C12 | 0.00495
O=C(CCS(=O)(=O)c1cccc2nonc12)Nc1cccc2c1CCCC2 | 0.00573
C=COCCNC(=O)Nc1ccc(Cl)c(Cl)c1 | 0.00498
COc1ccc(CN2C(=O)[C@@H]3C(c4ccc(F)cc4)=NO[C@@H]3C2=O)cc1 | 0.00504
Cc1nc(NC(=O)C23CCC(C)(C(=O)O2)C3(C)C)sc1C (stereo not given) | 0.00641
COc1ccc(-c2cc3n(n2)CCc2nc4ccccc4n2-3)cc1 | 0.00599
Clc1ccc(C2Nc3ccccc3-n3cccc32)cc1 (stereo not given) | 0.00628
CCOC(=O)c1[nH]c(C)c(C(=O)N2CCN(C(=O)c3ccco3)CC2)c1C | 0.00532
CCCCSCCCNC(=O)CS(=O)Cc1nc(-c2cccc(C)c2)oc1C (stereo not given) | -0.000762 (active)
O=C(COC(=O)CSc1nnc(-c2ccc(Cl)cc2)o1)NCc1ccc2c(c1)OCO2 | 0.00607
Cc1ccc(C)c(S(=O)(=O)C(C#N)c2nc3ccccc3nc2N2CC(C)OC(C)C2)c1 (stereo not given) | 0.00382
COC(=O)c1sc2ccccc2c1NC(=O)c1cccs1 | 0.00536
CS(=O)(=O)N1CCN(c2ccccc2NC(=O)c2cccs2)CC1 | 0.00365
CNC(=O)c1ccc(N(Cc2ccccc2C)S(C)(=O)=O)cc1 | 0.00383
